Test in all cases: NCI-60 one-dose screen, 48 h (100 = growth as untreated, 0 = no growth, -100 = all killed)
The test system of experiment [1] is SR leukemia. The note with it: 10 µM unless noted.
The subject of experiment [2] is RPMI-8226 leukemia. The note with it: 10 µM unless noted.
In experiment [3] the test system is OVCAR-8 ovarian. The note with it: 10 µM unless noted.
Experiment [4] relates to OVCAR-5 ovarian. The note with it: 10 µM unless noted.
Experiment [5] has as its system OVCAR-4 ovarian. The note with it: 10 µM unless noted.
Experiment [6] deals with SK-OV-3 ovarian. To be noted: 10 µM unless noted.
The test system of experiment [7] is IGROV1 ovarian. To be noted: 10 µM unless noted.
Experiment [8] deals with OVCAR-3 ovarian. The note with it: 10 µM unless noted.
For experiment [9], the system named is NCI/ADR-RES ovarian. To be noted: 10 µM unless noted.
For experiment [10], the system named is HS 578T breast. The note with it: 10 µM.

About 83,000 compounds went through this panel and 20% of them were active in at least one assay; those are over-represented in the sample as a whole.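 Cell lines were cultured in 96-well plates, exposed to a single compound concentration, and assessed for percent growth 48 hours later.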 A number with no mark means an inactive call. Calls of active or inactive are those of the source. The calls were made as follows: active = growth percent below 10; inactive = the rest.

In the case of `COc1cccc(NC(=O)Nc2ccc(Nc3ncnc4sc5c(c34)CCN(C(=O)CCl)C5)cc2)c1`, the growth in experiment [1] is 77.8%; in experiment [2], 93.3%; in experiment [3] it was 84.4%; in experiment [4], 103%; in [5], 126%; in experiment [6], 93.8%. The results for the growth in [7], in experiment [8] and in [9] were 82.6%, 104% and 102%, respectively.

For `CCN1CCN(CCCN(C[C@H]2Cc3ccccc3CN2)[C@H]2CCCc3cccnc32)CC1`, the growth in [1] is 53.6%; in experiment [2] it was 81.8%; in [3] it was 85.3%; in experiment [4] it was 92.7%; in [5], 89.5%; in experiment [6] it was 89.4%. Further, the values for the growth in experiment [7], in [8] and in experiment [9] were 94.5%, 84.2% and 92.1%, respectively.

For the compound `NC1(C(=O)N[C@@H](CCO)c2ccc(Cl)cc2)CCN(c2ncnc3[nH]ccc23)CC1`, the growth in [1] was 23.7%; in experiment [2] it was 80%; in [3], 76.4%; in [4], 51.6%; in experiment [5], 64.9%; in experiment [6] it was -6.71% (active). Moreover, the growth in experiment [7] is 3.26% (active); in experiment [8] it was 61.3%; in experiment [9] it was 90.7%.

With `FC(F)(F)c1ccc(CNc2ccc(Cc3c[nH]c4ncc(Cl)cc34)cn2)cn1`, the growth is 11.1% in [1]; 26.3% in [2]; 14.3% in [3]; 30.5% in experiment [4]; 30% in experiment [5]; 16% in [6]. Further, the growth in experiment [7] is 41%; in [8], 41.6%; in experiment [9], 12.6%.

Consider `Cc1cnc(NC(=O)Nc2cc(Br)c(C)cc2OC[C@@H]2CNCCO2)cn1`, for which the growth in experiment [1] is -18.5% (active); in experiment [2], 13%; in [3], 1.6% (active); in experiment [4], 36.6%; in experiment [5], 45.6%; in experiment [6], 32%. Also, the growth in experiment [7] is 30.5%; in [8], 22.2%; in experiment [9], 7.93% (active).

Regarding `C=CC(=O)Nc1cc(Nc2nccc(-c3cn(C)c4ccccc34)n2)c(OC)cc1N(C)CCN(C)C`, the growth in [1] was -24% (active); in experiment [2], -22% (active); in experiment [3] it was -25.4% (active); in [4], -56.5% (active); in experiment [5], -13.5% (active); in experiment [6], 15.4%. Further, the growth in experiment [7] is -48.8% (active); in experiment [8] it was -55.3% (active); in experiment [9] it was -38.8% (active).

Regarding `COc1cc(OC)c(/C=C/S(=O)(=O)Cc2ccc(OC)c(NCC(=O)O)c2)c(OC)c1`, the growth in experiment [1] is 10.7%; in experiment [2], 25.6%; in experiment [3], 15.4%; in [4] it was 49.1%; in experiment [5], 60.1%; in [6], 15.8%. For the same compound, the growth in experiment [7] is 22.6%; in [8], 35.9%; in [9], 9.1% (active).

On to `O=C(O)C1(Cc2cccc(Nc3nccs3)n2)CCC(Oc2cccc(Cl)c2F)CC1` (stereo unspecified), for which the growth in experiment [1] is 47.5%; in experiment [2] it was 59.8%; in experiment [3], 56.6%; in experiment [4] it was 80.1%; in [5], 106%; in [6], 62.7%. In addition, the growth was 76.7% in [7], 71.2% in [8] and 46.4% in [9].

With `CCOC(=O)Sc1ncnc2nc[nH]c12`, the growth is 9.18% (active) in experiment [1]; 18.5% in experiment [3]; 47.2% in experiment [4]; 35.1% in experiment [5]; 23.9% in [6]; 45.1% in experiment [7]. In addition, the results for the growth in experiment [8], in experiment [10] and in [9] were 26.4%, 76.2% and 37%, respectively.

For `Nc1nc(Nc2ccccc2)c(C=Nc2ccccc2)c(=O)[nH]1`, the growth in experiment [2] was 94.8%; in experiment [3] it was 85.2%; in experiment [4], 90.7%; in experiment [5] it was 94.8%; in [6], 86.3%; in experiment [7], 48.5%. Further, the growth in experiment [8] was 110%; in experiment [10] it was 87.5%; in [9] it was 91.9%.

On to `COc1cc(C2CC(c3ccc(Cl)cc3)=NN2c2ccc(Cl)cc2)cc(OC)c1OC` (stereo unspecified), for which the growth in [1] is 98.7%; in experiment [2], 83.3%; in experiment [3], 101%; in [4], 88.1%; in experiment [5] it was 83.2%; in experiment [6], 98.2%. Besides, the growth is 94.8% in experiment [7], 84% in [10] and 95.6% in [9].

Regarding `O=C(COc1ccc(/C=C2\Cc3ccc(Cl)cc3C2=O)cc1)Nc1nccs1`, the growth is 148% in experiment [1]; 91.7% in [2]; 100% in experiment [4]; 90% in [5]; 108% in experiment [6]; 103% in experiment [8]. The growth was 101% in experiment [10] and 86.7% in experiment [9].

With `N#Cc1ccc(-n2nnc3ccccc32)cc1C#N`, the growth in [2] is 101%; in experiment [3] it was 99%; in [4], 110%; in experiment [5], 110%; in experiment [6] it was 98.8%; in experiment [7], 104%. In addition, the growth was 101% in experiment [8], 105% in [10] and 101% in experiment [9].
